For 47 compounds, inhibition results are on record in ChEMBL document CHEMBL3433997, “St. Jude Leishmania screening dataset” (2016).

Assay type in all cases: functional
The target in assay [1] is Solute carrier family 2, facilitated glucose transporter member 1 (Homo sapiens) (UniProt P11166). As to the kind of experiment: ST_JUDE_LEISH: Cytotoxicity at 2uM final concentration against transgenic Leishmania Mexicana promastigotes LmGLUT1 that are glucose transport deficient and complemented with the human glucose transporter GLUT1. Activity is measured by DNA content using SYBR green in vitro.
Sequence of Solute carrier family 2, facilitated glucose transporter member 1 (Homo sapiens) (P11166 whole entry): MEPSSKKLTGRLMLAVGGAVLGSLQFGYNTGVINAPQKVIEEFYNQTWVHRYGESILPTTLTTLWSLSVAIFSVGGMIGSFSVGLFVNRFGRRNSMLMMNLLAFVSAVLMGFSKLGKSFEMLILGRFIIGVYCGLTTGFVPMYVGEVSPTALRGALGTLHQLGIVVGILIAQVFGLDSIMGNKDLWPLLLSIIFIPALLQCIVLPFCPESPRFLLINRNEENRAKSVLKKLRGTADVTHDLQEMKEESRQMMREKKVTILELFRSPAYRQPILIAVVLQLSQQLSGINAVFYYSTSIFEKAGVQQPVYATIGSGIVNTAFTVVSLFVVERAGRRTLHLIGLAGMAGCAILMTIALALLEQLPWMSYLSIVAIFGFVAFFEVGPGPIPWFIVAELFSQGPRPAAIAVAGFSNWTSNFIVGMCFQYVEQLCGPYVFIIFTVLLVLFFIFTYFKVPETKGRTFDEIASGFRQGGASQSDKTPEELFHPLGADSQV

Assay [2] concerns the target Hexose transporter 1 (Plasmodium falciparum) (UniProt O97467). As to the kind of experiment: ST_JUDE_LEISH: Cytotoxicity at 2uM final concentration against transgenic Leishmania Mexicana promastigotes LmPfHT that are glucose transport deficient and complemented with the Plasmodium falciparum hexose transporter. Activity is measured by DNA content using SYBR green in vitro.

Assay [3] concerns the target Glucose transporter (Leishmania mexicana) (UniProt O61059). Nature of the assay: ST_JUDE_LEISH: Cytotoxicity at 2uM final concentration against transgenic Leishmania Mexicana promastigotes LmGT2 that are glucose transport deficient and complemented with the L. Mexicana glucose transporter 2. Activity is measured by DNA content using SYBR green in vitro.

A word on the inhibition: it is the drop in the measured response relative to a control, in per cent. For the compound `CC(C)Cc1csc(NC(=O)C=Cc2ccco2)c1C(=O)O`, the inhibition in assay [1] was -0.28%; in assay [2], 0.8%; in assay [3] it was -0.08%.

As for `CN1CCN(c2ccnc3cc4c(cc23)N(Cc2ccccc2)CC4)CC1`, the inhibition in assay [1] is -1.34%; in assay [2], -0.13%; in assay [3] it was 0.13%.

As for `Cc1cccc(C(=O)NCCCN2CCC(NC(=O)/C=C/c3ccc(Cl)c(Cl)c3)CC2)c1`, the inhibition in assay [1] came to 1.05%; in assay [2], 0.15%; in assay [3] it was 2.02%.

As for `Clc1ccc(-c2cnc3ccc(NCc4ccncc4)nn23)cc1`, the inhibition in assay [1] is 2.08%; in assay [2], 0.84%; in assay [3], -0.5%.

As to `COc1cc2nc(N3CCC(CNC(=O)/C=C/c4cccc(C)c4)CC3)nc(N)c2cc1OC`, the inhibition is 7.71% in assay [1], 0.18% in assay [2] and -0.03% in assay [3].

On to `CN1CCCC1CCNCc1cccc(-c2cnc(N3CCCC(C)(C)C3)nc2)c1` (stereo unspecified), for which the inhibition in assay [1] stood at 108%; in assay [2] it was 103%; in assay [3], 104%.

As for `Cc1cc(CNCCCCCCCNCc2ccc(Cl)cc2)ccc1O`, the inhibition in assay [1] stood at 0.64%; in assay [2] it was 3.98%; in assay [3] it was 0.81%.

As to `FC(F)(F)COc1ccc(CCNCCCCNCCc2ccc(OCC(F)(F)F)c3ccccc23)c2ccccc12`, the inhibition in assay [1] was -0.09%; in assay [2], 12.3%; in assay [3] it was 1.09%.

In the case of `Cc1cc(=NN=Cc2cccc(F)c2)c2ccc(F)cc2[nH]1`, the values for the inhibition in assay [1], in assay [2] and in assay [3] were 10.5%, 7.85% and 7.27%, respectively.

Turning to `Cc1cc(N[C@@H](Cc2ccccc2)C(=O)NC2CCCC2)nc(NCCc2cccs2)n1`, the inhibition in assay [1] came out at 1.27%; in assay [2], 2.88%; in assay [3], 1.56%.

With `CCCc1ccc(C2CCN(CCCCNC(=O)c3ccc(NC(=O)c4ccc(Cl)cc4)cc3)CC2)cc1`, the inhibition in assay [1] was 0.56%; in assay [2], -1%; in assay [3], 0.1%.

Take `CCC[C@@H]([C@@H](CC1CCCCC1)C(=O)N[C@H](C(=O)Nc1nccc(N)n1)C(C)(C)C)N(O)C=O`: the results for the inhibition in assay [1], in assay [2] and in assay [3] were 3.28%, 4.83% and 4.24%, respectively.

Regarding `Cc1ccc(C)c(S(=O)(=O)NCC2CCN(Cc3ccc(O)cc3)CC2)c1`, the inhibition in assay [1] is 41.3%; in assay [2], 7.78%; in assay [3], -2.61%.

As to `Cc1cc(N[C@@H](Cc2ccccc2)C(=O)NCc2cccc(F)c2)nc(NCCc2ccc(F)cc2)n1`, the inhibition in assay [1] turned out to be 4.47%; in assay [2] it was 2.55%; in assay [3], 1.36%.

Regarding `COCc1nc(-c2ccccc2)nc(N2CCN(C(=O)NC(C)C)CC2)c1Cc1ccccc1F`, the inhibition in assay [1] came out at 8.3%; in assay [2] it was 6.85%; in assay [3], 6.8%.

For the compound `Cc1ccc(S(=O)(=O)N(CCCNCc2cccc(O)c2)c2ccccc2)cc1`, the inhibition in assay [1] stood at 9.85%; in assay [2], 6.1%; in assay [3] it was 7.86%.

For `COC(=O)c1ccc(C2OC3(C(=O)c4ccccc4C3=O)C(OC)=C2Cl)cc1C(C)=O` (stereo unspecified), the inhibition in assay [1] is -2.44%; in assay [2], -0.79%; in assay [3] it was -0.7%.

`COc1ccccc1C(C)NCC(=O)Nc1ccccc1Sc1ccccc1` (stereo unspecified): the inhibition in assay [1] turned out to be 0.18%; in assay [2], 0.01%; in assay [3], 1.44%.

As to `CCn1c(-c2nonc2N)nc2c(-c3cccc(NC(=O)Nc4ccc(C#N)cc4)c3)ncc(OCCCN)c21`, the inhibition was 1.92% in assay [1], -0.33% in assay [2] and 2.67% in assay [3].

With `CC(=O)Nc1ccc(NC(=O)c2cc(-c3ccc(C)cc3O)n[nH]2)cc1`, the inhibition was -0.23% in assay [1], 7.7% in assay [2] and 0.4% in assay [3].

For `CCn1ncc(Cl)c1CN(C)S(=O)(=O)c1ccc(Br)cc1`, the inhibition is -0.68% in assay [1], -0.62% in assay [2] and -2.26% in assay [3].

Take `COc1ccccc1-c1csc(C(=O)NCC2CCN(Cc3ccc(C(C)C)cc3)C2)c1` (stereo unspecified): the inhibition in assay [1] is -1.65%; in assay [2], -2.5%; in assay [3], -1.65%.

Consider `CN1CCN(c2nsc3ccc(-c4ccc(OCCN5CCCC5)cc4)cc23)CC1`, for which the results for the inhibition in assay [1], in assay [2] and in assay [3] were 13.2%, 11.4% and 9.39%, respectively.

For the compound `Cn1ccnc1S(=O)(=O)CCNCc1ccc(-c2ccc3ncnc(Nc4ccc(OCc5cccc(F)c5)c(Cl)c4)c3c2)o1`, the inhibition in assay [1] came out at 3.08%; in assay [2], 6.11%; in assay [3], 0.71%.

Turning to `NC(=O)c1cccc(C(=O)Nc2ccc(-c3cccc(-c4nc5cc(C(F)(F)F)ccc5[nH]4)c3)cc2)c1`, the inhibition in assay [1] was 0.39%; in assay [2] it was -0.82%; in assay [3] it was -2.19%.

On to `Cc1c(CNCCCNc2cc(=O)c3ccccc3[nH]2)sc(C(F)F)c1Br`, for which the inhibition in assay [1] was -0.36%; in assay [2] it was -0.4%; in assay [3], -1.09%.

`O=C(Nc1cccc(CN2CCCN(Cc3ncc[nH]3)CC2)c1)c1ccc(Cl)c(Cl)c1`: the values for the inhibition in assay [1], in assay [2] and in assay [3] were 2.9%, 3.94% and 5.79%, respectively.

In the case of `FC(F)(F)c1ccc2[nH]c(-c3ccc(-c4ccc(CNCC5CCCO5)cc4)s3)nc2c1` (stereo unspecified), the values for the inhibition in assay [1], in assay [2] and in assay [3] were -1.55%, 0.38% and -1.62%, respectively.

Turning to `COc1ccccc1C(=O)C1CCCN(C(=O)c2ccccc2C(F)(F)F)C1` (stereo unspecified), the inhibition is -0.79% in assay [1], -0.77% in assay [2] and 9.65% in assay [3].

In the case of `COc1nc2c(CCN3CCC(NCc4ccc5c(c4)NCCO5)CC3)c(Cl)cnc2cc1F`, the inhibition was 14.1% in assay [1], 9.24% in assay [2] and 2.35% in assay [3].

Regarding `O=C(Nc1ccc(-c2ccc(-c3nc4ccccc4[nH]3)s2)cc1)Nc1ccsc1`, the inhibition in assay [1] is 0.72%; in assay [2], -0.46%; in assay [3], 4.17%.

`CCCc1cc(C)ccc1OCCCON1C(N)=NC(N)=NC1(C)C`: the inhibition in assay [1] was determined as 31.1%; in assay [2] it was 45.5%; in assay [3] it was 25.9%.

In the case of `CC(C)NC(C)(C)CN(Cc1ccc(-c2ccc(C(F)(F)F)cc2)cc1)C(=O)Cn1c(CCc2cccc(F)c2F)nc(=O)c2ccccc21`, the inhibition in assay [1] is 0.37%; in assay [2], -0.61%; in assay [3], -0.1%.

For `O=C(c1cc2cccc([N+](=O)[O-])c2[nH]1)N1CCC(CCN2CCC(c3c[nH]c4ccccc34)CC2)CC1`, the inhibition was 1.52% in assay [1], 12.8% in assay [2] and 2.6% in assay [3].

Take `COc1ccc(-c2ccc(NC(=O)c3cccc(Cl)c3)cc2)cc1CN(C)CCO`: the inhibition in assay [1] was 1.99%; in assay [2], 0.94%; in assay [3], -1.71%.

As for `CC(C)Nc1nc(NC2CCCCC2)nc(N2CCCCCCC2)n1`, the values for the inhibition in assay [1], in assay [2] and in assay [3] were 19.3%, 17.4% and 11.6%, respectively.

`Cc1nccn1CCNC(=O)CN1CCC2(CCC1=O)CC(=O)c1ccccc1O2` (stereo unspecified): the inhibition was determined as 8.32% in assay [1], 7.32% in assay [2] and 7.28% in assay [3].

`O=C(NOCc1ccccc1)c1cc(Cl)ccc1O`: the results for the inhibition in assay [1], in assay [2] and in assay [3] were 2.44%, 3.78% and 2.15%, respectively.

Consider `Cc1cc(C2CCN(CCCCNC(=O)c3ccc(-c4ccc(C(F)(F)F)cc4)cc3)CC2)c(C)cc1OCCOC1CCCCO1` (stereo unspecified), for which the inhibition in assay [1] was 1.45%; in assay [2], -0.6%; in assay [3], 2.21%.

Take `O=C(/C=C/c1ccc(Cl)c(Cl)c1)NCCCCCN1CCCC(C(=O)Nc2cccc(Cl)c2)C1` (stereo unspecified): the inhibition is 3.89% in assay [1], 2.5% in assay [2] and 1.07% in assay [3].

As to `Cn1cnc(CCNC(=O)c2ccc(-c3cccc(-c4nc5cc(C(F)(F)F)ccc5[nH]4)c3)cc2)c1`, the inhibition in assay [1] is 4.83%; in assay [2] it was 4.43%; in assay [3], 5.89%.

As for `Cc1cccc(CNc2nc(C)cc(NCCC(=O)Nc3ccccc3)n2)c1`, the inhibition in assay [1] amounted to 10.3%; in assay [2], 11.3%; in assay [3] it was 5.57%.

As for `CC(=O)Nc1nc(C(=O)Nc2ccc(-c3cccc(-c4nc5cc(C(F)(F)F)ccc5[nH]4)c3)cc2)cs1`, the inhibition amounted to 0.32% in assay [1], 2.2% in assay [2] and 0.81% in assay [3].

In the case of `O=c1cc(NCCCNCc2cc(C(F)(F)F)ccc2Cl)[nH]c2ccccc12`, the inhibition in assay [1] was -0.91%; in assay [2], 0.29%; in assay [3], -1.57%.

As to `O=C(C1COc2ccccc2O1)N(CCCn1ccnc1)Cc1csc(-c2ccc(CNCc3ccccc3)cc2)n1` (stereo unspecified), the inhibition in assay [1] turned out to be 3.99%; in assay [2], 4.14%; in assay [3] it was 2.05%.

Consider `Oc1ccc(CCNc2nc(NCCCOc3ccccc3-c3ccc(C(F)(F)F)cc3)nc(N3CCNCC3)n2)cc1`, for which the results for the inhibition in assay [1], in assay [2] and in assay [3] were -0.03%, -1.9% and -0.21%, respectively.

For the compound `COc1cccc2c(Nc3ccccc3C)nc(Nc3ccccc3C)nc12`, the inhibition in assay [1] amounted to 19.6%; in assay [2], 16.8%; in assay [3], 4.14%.
